HP1b binding inh – HP1-beta chromodomain-methylated histone interaction inhibition | P83916 | AlphaScreen HP1-beta / biotin-H3K9me3 peptide binding | Potency, µM (top dose mostly 114 µM), for the others: top-dose activity change, negative = inhibition, actives largely listed as inhibitors | 390,000 compounds, 0.56% hits | AID 540317; also: potency is read from the fitted curve at half-maximal effect; nearly all actives have a fitted effect of over 70% in size
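Compound inhibition of the preformed complex between 50 nM HP1-beta and 50 nM biotinylated H3K9me3 peptide was read by AlphaScreen. Buffer was PBS pH 7.4 with 0.01% Tween-20. Incubations ran 30 min at room temperature, with 10 ug/mL donor/acceptor beads.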
JMJD2A Tudor inh – JMJD2A Tudor domain (human) inhibition; O75164; AlphaScreen JMJD2A-Tudor / H3K4me3 peptide binding; Potency, µM (highest dose often 114 µM), without a hit: top-dose activity change, negative = inhibition, usual class: inhibitors; 390,000 compounds, 4.4% hits; AID 504339; also: potency is read from the fitted curve at half-maximal effect; % is scaled to controls: 0 for no effect and ±100 for the full control effect; nearly all actives have a fitted effect of over 50% in size
BAZ2B inh – BAZ2B (human) inhibition; Q9UIF8; AlphaScreen BAZ2B-H3K14Ac peptide displacement; Potency, µM (doses to about 114 µM), inactives show at the top dose activity change, negative = inhibition, hits mostly inhibitors; 360,000 compounds, 4.4% hits; AID 504333; also: potency is read from the fitted curve at half-maximal effect; % is scaled to controls: 0 for no effect and ±100 for the full control effect; nearly all actives have a fitted effect of over 60% in size
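AlphaScreen luminescence quantifies BAZ2B engagement of H3K14Ac peptide; the protein and biotinylated peptide are both at 50 nM final, buffer PBS pH 7.4 with 0.01% Tween-20, all steps at room temperature.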
CtBP-E1A blk – inhibitors of CtBP/E1A interaction. AlphaScreen GST-E1A/His-CtBP binding, 1536-well; stronger effect = lower value. activity change, % (no concentration beside the values). 340,000 compounds, 0.49% hits. AID 651724; in the data active = activity change below about -65%; inconclusive = mostly about -30% to -63%; also: % is scaled to controls: 0 for no effect and ±100 for the full control effect
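AlphaScreen with 125 nM GST-E1A and 125 nM His-CtBP (5X stocks) in Tris pH 8.0, 300 mM NaCl, BSA, Tween 20, TCEP. Compounds preincubated 2 h at 37 deg C, then glutathione donor/nickel acceptor beads added for 1 h at 37 deg C in dark.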
G9a block – blocks human histone lysine methyltransferase G9a. Q96KQ7. G9a H3K9 monomethylation, AlphaScreen, 2 h. Potency, µM (series often up to 102 µM), inactives show at the highest dose activity, negative = inhibition, actives largely listed as inhibitors. 350,000 compounds, 8.8% hits. AID 504332; also: potency is read from the fitted curve at half-maximal effect; % is scaled to controls: 0 for no effect and ±100 for the full control effect; nearly all actives have a fitted effect of over 75% in size
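Enzyme 20 nM + cpd, 15 min RT; add b-H3K9 pep 500 nM / SAM 20 uM; 2 h RT; anti-H3K9me1 Ab 0.5 ug/mL + SA donor / anti-rabbit acceptor beads 20 ug/mL each, 10 min; AlphaScreen read.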
Six1-Eya2 inh – Six1/Eya2 interaction inhibition | Q15475+O00167 | AlphaScreen GST-Six1/His-Eya2 binding, biochemical; stronger effect = lower value | activity change, % (test concentration not listed) | 360,000 compounds, 0.56% hits | AID 651725; in the data active = activity change below about -65%; inconclusive = mostly about -30% to -63%; also: % is scaled to controls: 0 for no effect and ±100 for the full control effect
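AlphaScreen luminescence read after one hour at 37 °C in darkness. Pin-transferred compounds met GST-Six1 and His-Eya2 protein (5X stock 250 nM/500 nM) plus glutathione donor and Ni-chelate acceptor beads (5X, 50 ug/mL).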
Starred values were filed as active, the others as inactive; ? = inconclusive; / = no result given; [ ] = another dose, or the depositor's remark. Most compounds without a hit are left out; they make up all but 10% or so of the library. Unless noted, calls follow the shape of the dose curve; as a rule, active = well fitted inhibition curve with a large enough effect; inconclusive = small, poorly fitted or top-dose-only effect; inactive = no such curve, though single readings can be large or run the other way.

SMILES	HP1b binding inh	JMJD2A Tudor inh	BAZ2B inh	CtBP-E1A blk	G9a block	Six1-Eya2 inh
CCOc1ccc(S(=O)(=O)NCCc2sc3nc(-c4ccc(F)cc4)nn3c2C)cc1	36%	-4%	-1%	/	5%[59 µM]	/
CCN1C(=O)/C(=c2\sc3nc(=O)c(Cc4ccccc4)nn3c2=O)c2ccccc21	-31%	?	?	0	25µM*	1
O=C(N/C(=C\c1ccc(-c2ccccc2)o1)C(=O)N1CCOCC1)c1ccccc1	-24%	56µM*	-32%	-12	50µM*	-24
COc1cccc(NC(=O)c2cc3c(-c4ccc(Cl)cc4)nn(C)c3s2)c1	66%	-24%	/	/	39%[59 µM]	/
Cc1ccccc1S(=O)(=O)N1CCN(S(=O)(=O)c2ccc3c(c2)OCCO3)CC1	/	-8%	/	/	/	/
COCCNC(=O)/C(C#N)=C/c1c(N2CCN(C)CC2)nc2c(C)cccn2c1=O	38%	-8%	4%	-76*	14%[2.33 µM]	-2
O=C(Cn1c(=O)n(-c2ccc(F)cc2)c(=O)c2sc3ccccc3c21)NC1CCCCC1	16%	-13%	-10%	/	-26%[59 µM]	/
CC(=O)c1cc(-c2ccccc2)n(CC(=O)NC(C)(C)C)c1C	9%	-19%	50µM*	/	-32%	0
CCOC(=O)c1cnc2c(OC)cccc2c1Nc1cccc(O)c1	22%	-11%	-1%	/	7%[59 µM]	/
COc1ccc(N(CC(=O)NCCc2cccc(C)c2)S(=O)(=O)c2c(C)nn(C)c2C)cc1	34%	-6%	/	/	7%[59 µM]	/
COc1ccc(-c2c(C#Cc3ccc(N(C)C)cc3)c3ccccc3n2C)cc1	?	56µM*	/	?	/	?
NC(=O)c1ccc(N=Cc2c(O)ccc3ccccc23)cc1	5%	?	/	8	/	6
CCC(C)NC(=O)/C(=C/c1ccco1)c1ccccc1 (configuration not stated)	28%	-6%	-37%	-1	-49%[12.7 µM]	-2
Cn1c(=O)cc(OCC(=O)NCCCN2CCN(c3cccc(Cl)c3)CC2)c2ccccc21	17%	-35%	-29%	-20	50µM*	-19
Cc1ccc(-c2nnc(SCC(=O)O)n2N)cc1	32%	-31%	2%	7	-28%[59 µM]	1
CCOc1cc(C(=O)OCc2cc(=O)n3nc(CC)sc3n2)cc(OCC)c1OCC	16%	-17%	-20%	/	6%[59 µM]	/
O=S(=O)(Nc1nnc(C2CC2)s1)c1ccccc1	48%	-2%	-13%	/	50µM*	-1
Cc1cc(-n2c(C)cc(C(=O)CSc3nncn3C)c2C)no1	8%	-28%	/	-2	/	-2
COc1ccc(Br)c2c1-c1nc(NC(=O)c3cccc(C)c3)sc1C2	-7%	?	?	/	?	/
COc1ccc(-c2c(C)nn3c(C(F)(F)F)cc(C)nc23)cc1OC	7%	?	-32%	/	-33%[59 µM]	/
CCOc1ccc(Br)cc1S(=O)(=O)N1CCCN(C)CC1	10%	-11%	-11%	-22	50µM*	12
O=C1/C(=C/c2ccccn2)SC(=S)N1Nc1ncc(C(F)(F)F)cc1Cl	?	50µM*	/	-15	/	-7
Cn1c(CNC(=O)OC(C)(C)C)n[nH]c1=S	17%	?	-14%	10	7%	5
C=CCn1c(=O)c2ccccc2n2c(SCC(=O)c3ccccc3)nnc12	-19%	-11%[11.4 µM]	1%	-2	22µM*	-3
COc1ccc(C(=O)N/N=C(\Cc2ncc[nH]2)c2ccccc2)cc1	36%	-22%	?	1	2%	?
COC(=O)c1ccc(CNC(=O)CSc2nc3ccccc3[nH]2)cc1	20%	2%	-2%	-6	40µM*	-5
CC(C)c1ccc(OCC(O)CN2CCN(c3ccc(F)cc3)CC2)cc1 (configuration not stated)	10%	79µM*	-18%	/	10µM*	/

Source: PubChem (National Center for Advancing Translational Sciences (NCATS))
